Compound activity: PubChem BioAssay, Buhrlage Lab, Dana-Farber Cancer Institute and Novartis Institutes for BioMedical Research (Cambridge, Mass)
Compounds with a hit are over-represented: about 14% of the library has one in this group of screens.
USP17 block: inhibitors of human USP17 deubiquitinase. Ubiquitin carboxyl-terminal hydrolase 17-like protein 5 (Homo sapiens), A8MUK1. purified USP17, Ub-rhodamine cleavage fluorescence, 3 h. inhibition, % at 50 µM. 6.5% of 47,000 active
USP28 inh: inhibitors of human USP28 deubiquitinase | Ubiquitin carboxyl-terminal hydrolase 28 (Homo sapiens), Q96RU2 | purified USP28, Ub-rhodamine cleavage fluorescence, 30 min | inhibition, % at 25 µM | 3% of 47,000 active | AID 1645857, 2021
USP10 block: inhibitors of human USP10 deubiquitinase; Ubiquitin carboxyl-terminal hydrolase 10 (Homo sapiens), Q14694; purified USP10, Ub-rhodamine fluorescence, 60 min; inhibition, % at 20 µM; 1.1% of 47,000 active; AID 1645856, 2021
USP30 block: inhibitors of human USP30 deubiquitinase; inhibition, % at 25 µM; 5.3% of 47,000 active; purified USP30, Ub-rhodamine cleavage fluorescence; AID 1645860, 2021; Ubiquitin carboxyl-terminal hydrolase 30 (Homo sapiens), Q70CQ3
USP8 inh: inhibitors of human USP8 deubiquitinase; 4.2% of 47,000 active; purified USP8, Ub-rhodamine cleavage fluorescence, 30 min; inhibition, % at 20 µM; Ubiquitin carboxyl-terminal hydrolase 8 (Homo sapiens), P40818
* = called active by the depositor. No stated cut-off is given here; in the data, active means inhibition above about 30%; inactive means the rest.

What do the screens show for `CC(C)c1nc(C2CCCN2CC(=O)N(C)C2CC2)no1` (configuration not stated)?
USP17 block: -90; USP28 inh: -86; USP10 block: -3; USP30 block: -319; USP8 inh: -13

How did COc1ccc(CN2C[C@@H]3C[C@]3(c3ccccc3)C(=O)c3ncccc32)cc1 do in these assays?
USP17 block: 60*; USP28 inh: -7; USP10 block: 1; USP30 block: -108; USP8 inh: 84*

How did Cc1ccc(C(=O)Nc2ccc(-c3ccc(N4CCOCC4)nn3)cc2)cc1 do in these assays?
USP17 block: 2; USP28 inh: 0; USP10 block: 0; USP30 block: 7; USP8 inh: 9

How did Cc1cccc(NC(=O)CCc2nnc3c(=O)n(-c4cccc(F)c4)ccn23)c1 do in these assays?
USP17 block: 7; USP28 inh: 4; USP10 block: 6; USP30 block: -1; USP8 inh: 38*

Results for CC(Oc1ccc(Cl)cc1)C(=O)N[C@@H](C)c1nnc2ccccn12 (some centres not stated) ?
USP17 block: 12; USP28 inh: -1; USP10 block: 1; USP30 block: 3; USP8 inh: 1

What do the screens show for `Cc1ccc(CNC(=O)CCCc2nnc3c(=O)n(-c4cccc(F)c4)ccn23)cc1`?
USP17 block: 14; USP28 inh: 7; USP10 block: -3; USP30 block: 5; USP8 inh: 36*

What do the screens show for `O=C(Nc1ccccc1N1CCOCC1)C1CCCCN1S(=O)(=O)c1ccccc1` (configuration not stated)?
USP17 block: -5; USP28 inh: -13; USP10 block: 7; USP30 block: 1; USP8 inh: -12

Results for c1ccc(C2CCCN2c2ccccn2)cc1 (configuration not stated) ?
USP17 block: 3; USP28 inh: 9; USP10 block: 4; USP30 block: 4; USP8 inh: -2

How did CCOc1ccc(NC(=O)CNc2nc(Nc3ccc(OC)cc3)nc(Nc3ccc(OC)cc3)n2)cc1 do in these assays?
USP17 block: 58*; USP28 inh: 20; USP10 block: 29; USP30 block: 69*; USP8 inh: 10

What do the screens show for `Cc1ccc(CNCC2COCc3c(C)nnn3C2)cc1` (configuration not stated)?
USP17 block: -6; USP28 inh: -1; USP10 block: 0; USP30 block: 1; USP8 inh: -59

How did COc1ccc(C(=O)Nc2ccccc2C(=O)NC(Cc2ccc(O)cc2)C(=O)NNC(=O)c2ccccc2Cl)cc1 (configuration not stated) do in these assays?
USP17 block: 82*; USP28 inh: 75*; USP10 block: 62*; USP30 block: 69*; USP8 inh: 59*

What do the screens show for `COc1ccc(CCN2C[C@H]3CCN(C(=O)c4ccncc4)CC[C@H]3S2(=O)=O)cc1`?
USP17 block: 0; USP28 inh: 11; USP10 block: 0; USP30 block: 2; USP8 inh: -6

What do the screens show for `Cc1ccc(NC(=O)Cn2nc3ccc(C(=O)NCc4ccccc4)cn3c2=O)cc1F`?
USP17 block: 72*; USP28 inh: -2; USP10 block: 10; USP30 block: -14; USP8 inh: 41*

Results for O=C1NCc2ccccc2CC12CCN(Cc1cccc3ccccc13)C2 (configuration not stated) ?
USP17 block: 10; USP28 inh: 20; USP10 block: 9; USP30 block: 32*; USP8 inh: 6

Results for CC1CCCN(CCCNC(=O)c2ccc3c(c2)NC(=O)C2CCCN32)C1 (configuration not stated) ?
USP17 block: -30; USP28 inh: -51; USP10 block: -5; USP30 block: -168; USP8 inh: 30

What do the screens show for `COc1ccc(CCNC(=O)c2cnc3sc4c(n3c2=O)CCCC4)cc1OC`?
USP17 block: -20; USP28 inh: 40*; USP10 block: 0; USP30 block: 0; USP8 inh: -80

How did O=C(Cc1ccccc1)Nc1ccc2[nH]ncc2c1 do in these assays?
USP17 block: 27; USP28 inh: -27; USP10 block: -2; USP30 block: -174; USP8 inh: 61*

How did CNc1cncc(C2CCCN2C(=O)c2ccc(-n3cccn3)nc2)n1 (configuration not stated) do in these assays?
USP17 block: -1; USP10 block: -1; USP8 inh: -5

Results for COc1ccc(NC(=O)c2nnc(C(=O)NCc3ccccc3F)s2)cc1 ?
USP17 block: 5; USP28 inh: 0; USP10 block: 29; USP30 block: -2; USP8 inh: -14

What do the screens show for `CCOc1cccc(CNC(=O)C2c3ccccc3CC(=O)N2CC)c1` (configuration not stated)?
USP17 block: 27; USP28 inh: 3; USP10 block: 1; USP30 block: 2; USP8 inh: 55*

How did COc1cc(/C=C/C(=O)Nc2nnc(C3CC3)s2)cc(OC)c1OC do in these assays?
USP17 block: 0; USP28 inh: 11; USP10 block: 0; USP30 block: -3; USP8 inh: 8

What do the screens show for `Cc1noc(-c2cccc(=O)n2CC(=O)Nc2ccc(C(C)C)cc2)n1`?
USP17 block: 12; USP28 inh: 1; USP10 block: 0; USP30 block: 20; USP8 inh: 15

What do the screens show for `N#Cc1c(F)cccc1N1CCC(C2CCCCCN2C(=O)C2CC2)CC1` (configuration not stated)?
USP17 block: 15; USP28 inh: 25; USP10 block: 0; USP30 block: 34*; USP8 inh: 3

Results for COc1ccc(OC)c(CC2(NC(=O)c3ccccc3)N=C3C=CC=CN3C2=O)c1 (configuration not stated) ?
USP17 block: 22; USP28 inh: -2; USP10 block: 3; USP30 block: 30*; USP8 inh: 27

How did Cc1nc(-c2cccc(S(=O)(=O)Nc3ccc(-c4ccno4)cc3)c2)no1 do in these assays?
USP17 block: 2; USP28 inh: 2; USP10 block: 4; USP30 block: 8; USP8 inh: 0

How did Cc1ccc(-n2c(-c3ccccc3)cn3c4c(=O)[nH]c(=O)n(C)c4nc23)cc1Cl do in these assays?
USP17 block: 52*; USP28 inh: 16; USP10 block: 8; USP30 block: 34*; USP8 inh: -7

What do the screens show for `Cn1c(=O)[nH]c(=O)c2c1nc1n(CCc3ccccc3)c(-c3ccccc3)cn21`?
USP17 block: 54*; USP28 inh: 5; USP10 block: 4; USP30 block: 50*; USP8 inh: -23

How did Cc1csc(-c2[nH]ncc2-c2ccsc2)n1 do in these assays?
USP17 block: 13; USP28 inh: 34*; USP10 block: 5; USP30 block: 24; USP8 inh: 24

Results for O=C(c1ccc2n[nH]nc2c1)N1CCN(S(=O)(=O)c2ccc3c(c2)OCCCO3)CC1 ?
USP17 block: 8; USP28 inh: 10; USP10 block: -2; USP30 block: -7; USP8 inh: 7

What do the screens show for `CSc1ccc(CNC(=O)Cn2c(=O)[nH]c3c(-c4ccccc4)c[nH]c3c2=O)cc1`?
USP17 block: -29; USP28 inh: -41; USP10 block: 22; USP30 block: -67; USP8 inh: 73*
